Hit rate of the full screen: of about 16,000 compounds, about 5,100 (32%) were called active. Another 25% or so got no clear call; they are omitted. The list shows a part of the results. Unmarked numbers belong to inactive results. Calls follow the shape of the dose curve; as a rule, active = well fitted curve in the direction sought with a large enough effect; inconclusive = small, poorly fitted or top-dose-only effect, or effect the other way; inactive = no such curve, though single readings can be large or run the other way.
Molecular target: Cytochrome P450 3A4 (Homo sapiens) (UniProt P08684)
Experiment: Cytochrome panel assay with activity outcomes
Conditions: recombinant CYP, pro-luciferin dealkylation, luminescence, p450-cyp3a4; series mostly up to 57.1 µM
% is scaled to controls: 0 for no effect and ±100 for the full control effect.

Sequence of Cytochrome P450 3A4 (Homo sapiens) (P08684 whole entry, looked up): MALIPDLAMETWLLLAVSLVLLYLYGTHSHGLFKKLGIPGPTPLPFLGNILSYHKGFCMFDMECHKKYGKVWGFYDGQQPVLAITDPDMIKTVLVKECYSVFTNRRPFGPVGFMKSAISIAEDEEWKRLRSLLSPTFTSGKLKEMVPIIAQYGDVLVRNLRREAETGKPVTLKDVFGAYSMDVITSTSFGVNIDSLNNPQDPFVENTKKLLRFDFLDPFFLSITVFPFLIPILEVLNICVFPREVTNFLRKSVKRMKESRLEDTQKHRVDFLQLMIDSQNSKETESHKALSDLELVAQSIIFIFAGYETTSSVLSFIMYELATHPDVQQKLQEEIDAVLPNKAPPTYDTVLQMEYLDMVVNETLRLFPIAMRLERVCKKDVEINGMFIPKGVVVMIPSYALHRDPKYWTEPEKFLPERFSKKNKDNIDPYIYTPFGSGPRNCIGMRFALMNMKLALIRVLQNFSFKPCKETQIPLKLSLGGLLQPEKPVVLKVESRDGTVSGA

| Compound | AC50 | activity, negative = inhibition |
| --- | --- | --- |
| COc1ccc(NC(=O)N2CCCC3(CCN(S(C)(=O)=O)CC3)C2)cc1 | 31.6 µM (active) |  |
| O=C(CSCc1ccccc1Cl)NNC(=S)Nc1ccccc1 | 4.47 µM (active) |  |
| N[C@@H](C(=O)O)c1ccc(C(=O)O)c(C(=O)O)c1 | inactive |  |
| CCOC(=O)/C(C#N)=C1/C=CN(C)C=N1 | inactive |  |
| CC(=O)Nc1nnc(S(N)(=O)=O)s1 | inactive |  |
| CC(=O)Nc1ccc(Nc2ncc([N+](=O)[O-])c(Nc3ccc(NC(C)=O)cc3)n2)cc1 | 6.31 µM (active) |  |
| COC(=O)c1c(NC(=O)Cn2cc([N+](=O)[O-])cn2)sc2c1CCC2 | 14.1 µM (active) |  |
| CCOc1ccc(CCNC(=O)C2CC(=O)N(C3CCCC3)C2)cc1OCC (stereo unspecified) | 14.1 µM (active) |  |
| COc1ccc(-n2cnnc2)cc1 | inactive |  |
| c1cncc(CNCc2cccnc2)c1 |  | -27.6% [at 11.4 µM] |
| O=C(O)[C@@H](Cc1c[nH]c2ccccc12)C(=O)NO |  | -15.9% [at 11.4 µM] |
| COCCn1c(=O)c(-c2ccc(Cl)cc2)nc2cnc(N3CCOCC3)nc21 | inactive |  |
| CCCCNC(=S)NNC(=O)c1sccc1C |  | 1.58% [at 2.29 µM] |
| COc1ccc(OCCSc2ncn[nH]2)cc1 | 14.1 µM (active) |  |
| CC(C)OC(=O)/C(=C\c1ccc2c(c1)c1ccccc1n2C)NC(=O)c1ccccc1 | 1.12 µM (active) |  |
| N=C1/C(=C\c2ccc(SCc3ccco3)o2)C(=O)N=C2SC=NN12 | 3.98 µM (active) |  |
| O=CN[C@@H](Cc1cnc[nH]1)C(=O)O |  | -4.87% [at 11.4 µM] |
| NS(=O)(=O)c1nc(S(=O)(=O)O)c2[nH]cnc2n1 |  | -3.98% [at 11.4 µM] |
| Cc1c(Cl)c([N+](=O)[O-])nn1CC(=O)Nc1c(C)n(C)n(-c2ccccc2)c1=O | inactive |  |
| COCC(C)NCc1cccc(C)c1 (stereo unspecified) | inactive |  |
| Cc1ccccc1OCC(O)Cn1c2ccccc2c2ccccc21 (stereo unspecified) | 12.6 µM (active) |  |

| Compound | AC50 | activity, negative = inhibition |
| --- | --- | --- |
| COc1ccccc1-c1cc(C(=O)Nc2cc(C)n(Cc3ccc(Cl)cc3)n2)no1 | 15.8 µM (active) |  |
| Cc1noc(C)c1C(=O)N1CCC2(CCN(C(=O)NC(C)C)CC2)CC1 | inactive |  |
| O=C(CSc1nc2ccccc2o1)N1c2ccccc2Sc2ccc(Cl)cc21 | 8.91 µM (active) |  |
| COc1cccc(-c2[nH]nc3c2C(c2ccc(C)o2)C(C#N)=C(N)O3)c1 (stereo unspecified) |  | -27.5% [at 2.29 µM] |
| CC(=O)c1ccc(S(=O)(=O)NC(=O)NC2CCCCC2)cc1 | inactive |  |
| O=C(CNC(=O)c1cccs1)NCC(=O)OCc1ccc(Cl)cc1Cl | 7.08 µM (active) |  |
| CCCNC(=O)OC[C@@H]1O[C@H](CCO/N=C(\C)CCC(=O)OC[C@@H]2O[C@H](c3ccccc3)C=C[C@@H]2Oc2ccc(OC)cc2)C=C[C@@H]1Oc1ccc(OC)cc1 | 5.01 µM (active) |  |
| CN(Cc1ccco1)c1nc(-c2ccoc2)nc2ccccc12 | 25.1 µM (active) |  |
| COc1ccc(O[C@H]2C=C[C@@H](c3ccccc3)O[C@H]2COC(=O)CC/C(C)=N\O[C@@H](C)CN2CCCCc3nc(C)c(C)cc32)cc1 | 3.98 µM (active) |  |
| O=C(O)CCNc1ccccc1C(=O)O |  | -9.69% [at 11.4 µM] |
| O=C(O)[C@H]1CCCN(CCC=C(c2ccccc2)c2ccccc2)C1 | inactive |  |
| CCCCCCN(CCCCCC)C(=O)Cc1c(-c2ccc(Cl)cc2)[nH]c2ccc(Cl)cc12 | 12.6 µM (active) |  |
| COCCn1c(=O)c(-c2ccc(Cl)cc2)nc2cnc(Nc3ccccc3)nc21 | inactive |  |
| Cc1cccc(N2CCN(C(=O)CCCn3c(=S)[nH]c4cc5c(cc4c3=O)OCO5)CC2)c1C | 0.794 µM (active) |  |
| c1csc(CNc2ncnc3ccc(-c4ccoc4)cc23)c1 | 7.94 µM (active) |  |
| Cc1ccc(C(C(=O)NCc2ccco2)N(C(=O)CNC(=O)c2cccs2)c2ccc(C)cc2)cc1 (stereo unspecified) | 1.12 µM (active) |  |
| c1ccc(-c2ccc3c(c2)c2c4n3CCN=C4CCC2)cc1 | inactive |  |
| O=C(O)c1ccc(CNCc2ccccc2)cc1 |  | -2.73% [at 11.4 µM] |
| Cc1cccc(C)c1-n1c(SCC(=O)NCc2ccco2)nc2ccccc2c1=O | 3.98 µM (active) |  |
| CCC1CCc2c(c3ccccc3[nH]c2=O)O1 (stereo unspecified) |  | -20.1% [at 2.29 µM] |
| COc1ccccc1CCn1c(=O)c(-c2cccc(Cl)c2)nc2cncnc21 | 6.31 µM (active) |  |

| Compound | AC50 | activity, negative = inhibition |
| --- | --- | --- |
| COc1ccc(NC(=O)CCSc2cc(C)c3ccccc3n2)cc1 | 3.98 µM (active) |  |
| COc1ccc(-n2c(C)nn(C)c2=O)cc1 | inactive |  |
| Oc1ccc2ccccc2c1Cc1c(O)ccc2ccccc12 |  | -19% [at 11.4 µM] |
| CC1CN(C2CCN(C(=O)c3cccc(Cl)c3)CC2)CC(C)O1 (stereo unspecified) | inactive |  |
| CC(=O)c1c(C(C)=O)c(C)n(NC(=O)c2ccncc2)c1C | inactive |  |
| CCC(=O)NCCNC(=O)c1c(SC)nsc1SC | inactive |  |
| COCCn1c(=O)c(-c2ccccc2)nc2cncnc21 | inactive |  |
| CC(=O)ON(C(C)=O)S(=O)(=O)c1ccc(Cl)cc1 | inactive |  |
| CC(C)(C)C(=O)NC(c1ccc(Cl)cc1)[C@]1(C)C[C@H]1C1CCCCC1 (stereo partly specified) | 12.6 µM (active) |  |
| c1ccc(C(c2ccccc2)N2CCC3(CCNCC3)CC2)cc1 | inactive |  |
| C[C@H](CO)NC(=O)[C@@H]1C[C@H]1[C@@H](NP(=O)(c1ccccc1)c1ccccc1)c1ccccc1 | 12.6 µM (active) |  |
| COc1cc(/C=N\NC(=O)C2C(=O)NCC2c2ccccc2)cc(OC)c1O (stereo unspecified) | inactive |  |
| COc1ccc(/C(C)=N/NC(=O)c2ccc(N(C)C)cc2)cc1 | inactive |  |
| CN(C)Cc1ccccc1-c1nccc(NC2CC2)n1 | 15.8 µM (active) |  |
| COc1ccc(Oc2ncc3nc(C)c(=O)n(-c4ccc(OC)cc4)c3n2)cc1 | 3.98 µM (active) |  |
| CC[C@H](CN(C)C)C(=O)c1ccco1 |  | -7.24% [at 11.4 µM] |
| O=CN1CCN(C[C@H](O)CN2CCCCC2)CC1 |  | -4.95% [at 11.4 µM] |
| Cc1cc(C)c2c(N)c3ccccc3nc2n1 | inactive |  |
| O=C(O)CSc1cc(-c2ccccc2)nc2ccccc12 |  | -1.98% [at 11.4 µM] |
| CCCC/C=C/C(NC(=O)Oc1cccc(C(F)(F)F)c1)c1ccccc1 (stereo unspecified) | 15.8 µM (active) |  |
| O=C(CCCn1c(=S)[nH]c2ccc(Br)cc2c1=O)N1CCN(c2ccccn2)CC1 | 1.26 µM (active) |  |

| Compound | AC50 | activity, negative = inhibition |
| --- | --- | --- |
| Clc1ccccc1-c1nccc(-n2ccnc2)n1 | 1.26 µM (active) |  |
| c1cncc(-c2cncnc2NC2CCNCC2)c1 | inactive |  |
| OCCn1cnc2c(SCc3ccccc3)ncnc21 |  | -4.24% [at 11.4 µM] |
| Cc1cc2nc(C)n(CCCN)c2cc1C | inactive |  |
| c1csc(CNCCCN2CCOCC2)c1 | inactive |  |
| COc1ccc(OC)c2c(=S)c3ccccc3[nH]c12 | 7.94 µM (active) |  |
| COc1ccc(NC(=O)CSc2nnc(C3CC3)n2-c2ccccc2)cc1 | 3.16 µM (active) |  |
| N[C@H](C(=O)O)[C@@H]1C[C@@H]1C(=O)O | inactive |  |
| CC1CCN(S(=O)(=O)c2ccc3c(c2)C(=NO)c2cc(S(=O)(=O)N4CCC(C)CC4)ccc2-3)CC1 |  | -0.656% [at 2.29 µM] |
| CN1CCN(c2ncc3nc(-c4cn(C)c5ccccc45)c(=O)n(-c4ccccc4)c3n2)CC1 | 25.1 µM (active) |  |
| O=C1O/C(=C\Br)CC[C@@H]1c1cccc2ccccc12 | 3.98 µM (active) |  |
| Cc1cc2c(nc1C)CCCN2C[C@H](O)CN1CCCc2nc(-c3ccc(Br)cc3)ccc21 | 3.98 µM (active) |  |
| CCCc1nnc(SCC(=O)N2CCCCC2C)n1CC1CCCO1 (stereo unspecified) | 12.6 µM (active) |  |
| Cc1cnc(CNc2nc(-c3ccoc3)nc3ccccc23)cn1 | 12.6 µM (active) |  |
| O=C(O)COC(=O)Cc1ccccc1Nc1c(Cl)cccc1Cl | inactive |  |
| COc1ccccc1CNc1cc(-c2cccnc2)ncn1 | 0.631 µM (active) |  |
| O=C(O)c1cc(=O)c2ccc(Cl)cc2[nH]1 | inactive |  |
| COc1ccccc1-c1cncnc1N(C)Cc1ccco1 | 1.26 µM (active) |  |
